Bioassay records deposited in PubChem BioAssay by several laboratories.
SUMO HTRF inh: inhibitors of human SUMOylation (UBC9); inhibition, % at 35 µM; P63279; actives 0.36% (n = 290,000); HTRF SUMOylation assay, SAE1/SAE2 + UBC9, in vitro; in the data active = inhibition above about 50%, passing the limit was not always enough
Target sequence (P63279 whole entry, looked up): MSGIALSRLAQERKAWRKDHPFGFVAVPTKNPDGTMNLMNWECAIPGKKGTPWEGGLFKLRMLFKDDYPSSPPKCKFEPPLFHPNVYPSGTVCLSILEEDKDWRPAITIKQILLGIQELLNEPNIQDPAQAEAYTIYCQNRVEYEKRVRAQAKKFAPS
p97 ATPase inh: human p97 ATPase inhibition | recombinant p97 ATPase, Kinase-Glo ATP luminescence, 3 h | inhibition, % at 8 µM | actives 0.42% (n = 220,000); in the data active = inhibition above about 15%;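 also: 0% = DMSO vehicle and 100% = wells lacking enzyme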
S1P3 antag: antagonists of human S1P3 receptor. actives 0.27% (n = 170,000). AID 485. CHO S1P3 NFAT-BLA reporter, FRET fluorescence, antagonist mode. inhibition, % at 4.98 µM. Q99500;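 active = inhibition above the plate cutoff, the mean inhibition of test wells on that plate plus 3 SD, cut at about 28% in these data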;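 also: cells challenged with S1P at its EC80 of 0.8 µM; blue over green emission ratio from cleaved BLA substrate after 4 h stimulation; 0% = S1P-stimulated wells and 100% = unstimulated DMSO-only wells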
S1P4 ag: activates the human S1P4 receptor. activation, % at 4.98 µM. AID 1509. actives 0.35% (n = 220,000). S1P4-expressing cell line, agonist reporter assay. O95977; in the data active = activation above about 11%;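 also: 0% = DMSO vehicle and 100% = reference agonist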
Target sequence (O95977 whole entry, looked up): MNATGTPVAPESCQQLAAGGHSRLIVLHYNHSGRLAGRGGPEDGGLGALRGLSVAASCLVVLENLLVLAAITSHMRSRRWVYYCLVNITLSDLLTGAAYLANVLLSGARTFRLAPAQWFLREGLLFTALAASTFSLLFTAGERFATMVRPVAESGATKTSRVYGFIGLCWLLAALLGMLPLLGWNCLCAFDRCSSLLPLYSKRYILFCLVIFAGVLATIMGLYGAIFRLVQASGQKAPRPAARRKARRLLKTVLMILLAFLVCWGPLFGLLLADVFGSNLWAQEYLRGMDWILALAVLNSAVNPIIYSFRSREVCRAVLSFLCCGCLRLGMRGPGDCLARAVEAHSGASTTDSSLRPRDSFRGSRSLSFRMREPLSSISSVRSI
DTT redox prof: compounds producing H2O2 with reducing agent – biochemical, NIH compound library profiling, artefact control for MLSCN library redox annotation, primary screen; DTT-dependent redox cycling H2O2, phenol red/HRP absorbance; 100% = 100 µM peroxide control, 0% = buffer; activation, % at 10 µM; actives 0.03% (n = 200,000);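 active = activation of at least 50% relative to the plate's high and low controls in the primary single-dose screen; inactive = activation below 50%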;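 also: compound incubated with DTT at 0.8 mM final as the reducing agent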
S1P4 antag: blocks the human S1P4 receptor. O95977. AID 1510. actives 0.26% (n = 220,000). inhibition, % at 4.98 µM. S1P4-expressing cells, antagonist mode, reporter read-out; in the data active = inhibition above about 29%;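 also: 0% = wells stimulated with agonist and 100% = vehicle wells without agonist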
p97 confirm: confirmation of human p97 ATPase inhibitors; actives 44% (n = 760); recombinant p97 ATPase, Kinase-Glo ATP luminescence; shares compounds with p97 ATPase inh; inhibition, % at 8 µM;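 active = percent inhibition of p97 ATPase above a set limit, the primary screen's mean plus 3 SD, cut at about 15% in these data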;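 also: 0% = DMSO wells and 100% = wells lacking p97 protein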
* marks the source's active call; other numbers are inactive results; · = no result given; ! = not confirmed by another sample. Rows were chosen to be rich in hits. Some 1.1% of all compounds tested hit in one or more screens of this group.

SMILES | SUMO HTRF inh | p97 ATPase inh | S1P3 antag | S1P4 ag | DTT redox prof | S1P4 antag | p97 confirm
COc1ccc2nc3ccccc3nc2c1N | 93.0 | 25.6* | -1.4 | -0.3 | · | 7.6 | 2.7
CCOC(=O)c1c(NC(=O)COC)sc(C)c1C | 6.5 | -5.5 | · | -1.1 | 1.5 | -1.7 | ·
CC1CCc2c(sc3ncn(CCO)c(=O)c23)C1 (configuration not stated) | 19.2 | 5.0 | 9.1 | 2.5 | -0.6 | 2.8 | ·
C#CCOCCOCCOCCNc1nc(N2CCN(C(=O)C(Cc3cc4ccccc4[nH]3)n3cc(C(N)Cc4ccc(O)cc4)nn3)CC2)nc(N2CCN(C(=O)C(Cc3cc4ccccc4[nH]3)n3cc(C(N)Cc4ccc(O)cc4)nn3)CC2)n1 (configuration not stated) | -23.9 | 21.6* | -9.0 | 0.3 | -0.9 | -16.5 | 26.3*
Cn1c(=NC(=O)CCl)sc2ccccc21 | -0.3 | 20.3* | · | -0.2 | -3.8 | 8.3 | 21.7*
O=C(Nc1ccc(F)cc1)C1C(c2ccccc2)C1(Cl)Cl (configuration not stated) | -4.5 | 40.9* | 16.8 | 0.3 | 0.0 | -6.8 | 46.9*
O=C(O)c1ccc(NS(=O)(=O)c2ccc3c(c2)C2C=CCC2C(c2ccccc2F)N3)cc1 (configuration not stated) | · | 32.1* | -4.6 | 3.4 | -0.2 | -10.8 | 37.3*
CC(C)(C)c1ccc(-c2noc(CNC(=O)c3ccco3)n2)cc1 | 6.1 | · | · | · | · | · | ·
Cc1cc(C)nc(NC(=NCCc2c[nH]c3ccccc23)NC(=O)Nc2cccc([N+](=O)[O-])c2)n1 | 10.6 | 1.4 | -10.8 | -0.1 | -0.2 | -5.5 | ·
Cc1ccc(NC(=S)N2CCCC(O)C2)cc1 (configuration not stated) | 4.9 | 59.7* | -19.8 | 0.9 | -4.1 | -13.0 | 2.0
COc1ccc(CN(CC(=O)NCc2ccc(F)cc2)C(=O)CCC(=O)Nc2ccccn2)cc1 | 3.6 | · | · | · | · | · | ·
Cc1cccc(OCCCC(=O)Nc2ccc(S(N)(=O)=O)cc2)c1 | 1.0 | 16.9* | -1.4 | -0.2 | 0.2 | -7.3 | 5.5
Cc1ccc(C(=O)N(c2ccccc2)C2CC(C)N(C(=O)c3ccco3)c3ccccc32)cc1 (configuration not stated) | 19.7 | -7.1 | · | 1.4 | -0.1 | -10.9 | ·
O=C(COc1ccc(C2SCCS2)cc1)NNC(=O)C(Cl)Cl | -2.9 | 26.4* | 4.4 | -0.1 | · | -1.9 | 9.3
C#CCOCCOCCOCCNc1nc(N2CCN(C(=O)[C@H](Cc3ccc(O)cc3)n3cc([C@@H](N)C(C)CC)nn3)CC2)nc(N2CCN(C(=O)[C@H](Cc3cc4ccccc4[nH]3)n3cc([C@@H](N)CC(C)C)nn3)CC2)n1 (some centres not stated) | -12.9 | 22.0* | -4.2 | -3.7 | 0.5 | 4.8 | 12.6
CN1CCN(NC(=O)c2cc(-c3ccc(Cl)s3)nc3ccccc23)CC1 | 31.3 | · | · | · | · | · | ·
C=C(C)C1CC=C(C)/C(=N\NC(=O)CNc2cccc3ccccc23)C1 (configuration not stated) | 45.2 | 5.0 | 1.7 | -2.0 | 1.1 | 0.6 | ·
NC(=O)c1ccc(NC(=O)COc2cccc3ccccc23)cc1 | 10.8 | · | · | · | · | · | ·
COc1ccc(OC)c(-c2cc(C(=O)N/N=C(\C)c3cccnc3)c3ccccc3n2)c1 | 9.7 | · | · | · | · | · | ·
CC1=NN(c2ccc(C)cc2C)C(=O)C1C(c1cccc(O)c1)C1C(=O)N(c2ccc(C)cc2C)N=C1C (configuration not stated) | 79.3 | 22.6* | -12.9 | -1.5 | 0.7 | 0.7 | 5.7
O=C(O)CCC(=O)c1ccc2ccc3cccc4ccc1c2c34 | 27.9 | 19.4* | -9.6 | 1.0 | · | -3.3 | 24.9*
COc1ccc(-c2cc3nc4c(c(N5CCC6(CC5)OCCO6)n3n2)CCC4)cc1 | 5.1 | -1.8 | 11.7 | 1.6 | -0.2 | -6.3 | ·
O=[N+]([O-])c1ccc2c(c1)c(-c1ccccc1)nc1nncn12 | -1.9 | 34.2* | 3.9 | 0.5 | 0.1 | -3.8 | 4.2
CCC(NS(=O)(=O)c1ccc2c(c1)Cc1cc(S(=O)(=O)NC(CC)C(=O)O)ccc1-2)C(=O)O (configuration not stated) | 8.9 | · | · | · | · | · | ·
Cc1nn(-c2ccccc2)c2sc(C(=O)NNC(=O)COc3cccc4ccccc34)cc12 | 3.2 | 5.2 | · | 1.1 | 2.1 | -0.2 | ·
SMILES | SUMO HTRF inh | p97 ATPase inh | S1P3 antag | S1P4 ag | DTT redox prof | S1P4 antag | p97 confirm
O=[N+]([O-])c1ccc(/C=C/C2=NN(c3ccccc3)C(c3ccco3)C2)cc1 (configuration not stated) | 19.2 | -0.5 | -5.6 | -0.8 | 1.7 | 3.7 | ·
COc1ccc(/C=C2/C(=O)N(Cc3ccccc3)N=C2C)cc1 | 13.0 | 32.7* | -5.6 | -0.2 | -0.1 | -11.6 | 5.5
CCCCN1C(=O)/C(=C/C=C2\Oc3ccccc3N2CC)SC1=S | 10.0 | 4.8 | -3.6 | -0.4 | -0.2 | -11.9 | ·
COCCCNC(=O)c1cccn2c(=O)c3cc4ccccc4cc3nc12 | 72.6 | 15.5* | · | 1.3 | -3.7 | -22.6 | -13.9
COCCCNc1nc2nonc2nc1N1CCN(C2CCCC2)CC1 | 1.6 | 4.8 | -1.0 | 1.9 | -0.3 | -20.6 | ·
Cc1cc(SCC(=O)c2ccc(O)c(O)c2)n2nc(C)c(-c3ccccc3)c2n1 | 6.2 | 15.2* | 12.4 | 0.7 | · | -6.0 | 18.4*
[N-]=[N+]=CC(=O)c1ccnc(C(=O)C=[N+]=[N-])c1 | -0.8 | -3.0 | · | -0.4 | 0.2 | -10.2 | ·
Cc1ccc(NC(=S)Nc2cccc3cnccc23)cc1C | 95.5 | 24.0* | -11.1 | -0.6 | 0.0 | 6.7 | 3.2
O=C(CN(C(=O)Cn1nnc(-c2cccs2)n1)c1ccc2c(c1)OCCO2)NC1CCCCC1 | 9.2 | 15.4* | -1.3 | 2.0 | -0.4 | -1.1 | 7.2
COc1ccc(C)cc1S(=O)(=O)N(C)CC(=O)N1CCCCCC1 | 14.0 | -4.3 | -28.7 | 1.4 | -0.6 | -10.0 | ·
Nc1c(C(=O)O)sc2nc(-c3ccccc3)cc(-c3ccccc3)c12 | 37.3 | 22.5* | -14.9 | -0.9 | · | -8.1 | 7.4
CN(C)C=NC(=O)c1cn(-c2ccc(F)cc2)c(=O)c2ccccc12 | 1.2 | 16.1* | -0.2 | -0.2 | 9.0 | -12.7 | 1.6
CCC(Cc1ccccc1)NC(=O)CCn1cccc1 (configuration not stated) | 17.1 | 16.4* | · | -2.3 | 0.1 | -5.3 | 5.2
